Experimental data reported in PubChem BioAssay (NCI).
Compounds without any hit were thinned out: in the full panel of roughly 83,000, 20% have a hit.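 48-hour exposure, single concentration, 96-well plates; percent growth endpoint where 0 means no net growth. Active: below 10.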 Activity calls are given as the source filed them.

Assays:
Test in all cases: NCI-60 one-dose screen, 48 h (100 = growth as untreated, 0 = no growth, -100 = all killed)
Conditions in all cases: 10 µM unless noted
HCT-15 colon = test system: HCT-15 colon
HT29 colon = test system: HT29 colon
SNB-75 CNS = test system: SNB-75 CNS
SNB-19 CNS = test system: SNB-19 CNS
PC-3 prostate = test system: PC-3 prostate
SK-MEL-5 melanoma = test system: SK-MEL-5 melanoma
UACC-62 melanoma = test system: UACC-62 melanoma
LOX IMVI melanoma = test system: LOX IMVI melanoma
SK-MEL-28 melanoma = test system: SK-MEL-28 melanoma
SK-MEL-2 melanoma = test system: SK-MEL-2 melanoma
EKVX NSCLC = test system: EKVX NSCLC
SN12C renal = test system: SN12C renal
UO-31 renal = test system: UO-31 renal
TK-10 renal = test system: TK-10 renal
ACHN renal = test system: ACHN renal
CAKI-1 renal = test system: CAKI-1 renal
A498 renal = test system: A498 renal
CCRF-CEM leukemia = test system: CCRF-CEM leukemia
MOLT-4 leukemia = test system: MOLT-4 leukemia
U251 CNS = test system: U251 CNS

Measured: growth

Cc1nc2sccn2c1-c1nnc(SCc2ccccc2)o1
inactive: HCT-15 colon 89.2% | HT29 colon 85.6% | SNB-75 CNS 106% | SNB-19 CNS 80.6% | PC-3 prostate 82% | SK-MEL-5 melanoma 90% | UACC-62 melanoma 80.2% | LOX IMVI melanoma 92.7% | SK-MEL-28 melanoma 94.8% | SK-MEL-2 melanoma 87% | EKVX NSCLC 87.5% | SN12C renal 86.6% | UO-31 renal 74.2% | TK-10 renal 110% | ACHN renal 92.6% | CAKI-1 renal 85.2% | A498 renal 87.8% | CCRF-CEM leukemia 91.3% | MOLT-4 leukemia 88.1%

CC1=C(C)C(=O)C(N2CCSCC2)=CC1=O
inactive: HCT-15 colon 104% | HT29 colon 103% | SNB-75 CNS 80.8% | SNB-19 CNS 87.2% | PC-3 prostate 89.7% | SK-MEL-5 melanoma 96.7% | UACC-62 melanoma 93.3% | LOX IMVI melanoma 83.8% | SK-MEL-28 melanoma 107% | SK-MEL-2 melanoma 94.6% | EKVX NSCLC 92.6% | SN12C renal 100% | UO-31 renal 76.2% | TK-10 renal 130% | ACHN renal 96.6% | CAKI-1 renal 93.2% | CCRF-CEM leukemia 81% | MOLT-4 leukemia 86.3%

COC(=O)c1cc(C(=O)C(Br)Br)n2c1ccc1c3ccccc3ccc12
inactive: HCT-15 colon 34.2% | HT29 colon 63.1% | SNB-75 CNS 66.4% | SNB-19 CNS 58.6% | PC-3 prostate 56.3% | SK-MEL-5 melanoma 61.7% | UACC-62 melanoma 51.8% | LOX IMVI melanoma 41.4% | SK-MEL-28 melanoma 105% | SK-MEL-2 melanoma 104% | EKVX NSCLC 43.3% | SN12C renal 53.3% | UO-31 renal 37.8% | TK-10 renal 65.3% | ACHN renal 36.2% | CAKI-1 renal 58.3% | A498 renal 121% | CCRF-CEM leukemia 35.6% | MOLT-4 leukemia 22.9%

COc1ccc(N=Nc2c(N)nn3c(-c4ccc5c(c4)C=S=C5)ccnc23)cc1
inactive: HCT-15 colon 18.2% | HT29 colon 47.6% | SNB-75 CNS 35.6% | SNB-19 CNS 59.7% | U251 CNS 34.5% | PC-3 prostate 25% | SK-MEL-5 melanoma 16.9% | LOX IMVI melanoma 13% | SK-MEL-2 melanoma 93.4% | EKVX NSCLC 33.9% | SN12C renal 39% | UO-31 renal 16.4% | TK-10 renal 82.4% | ACHN renal 31.6% | CAKI-1 renal 34% | A498 renal 144% | CCRF-CEM leukemia 10.1% | MOLT-4 leukemia 32.9%

Cc1nc(Nc2ccccn2)sc1C1=NNC(c2ccccc2F)C1 (stereo not given)
inactive: HCT-15 colon 20.8% | HT29 colon 30.4% | SNB-75 CNS 62.3% | SNB-19 CNS 56.1% | PC-3 prostate 58.5% | SK-MEL-5 melanoma 48.7% | UACC-62 melanoma 29.4% | LOX IMVI melanoma 31.5% | SK-MEL-28 melanoma 65.9% | SK-MEL-2 melanoma 62.1% | EKVX NSCLC 72.4% | SN12C renal 57.9% | UO-31 renal 48% | TK-10 renal 119% | ACHN renal 56.5% | CAKI-1 renal 61.8% | A498 renal 101% | CCRF-CEM leukemia 19.1% | MOLT-4 leukemia 25.4%

O=C1N/C(=N\c2nccs2)S/C1=C\c1ccc([N+](=O)[O-])cc1
active: SNB-19 CNS 9.41% | SK-MEL-5 melanoma -8.09% | UACC-62 melanoma 2.3% | SK-MEL-28 melanoma 6.49% | CCRF-CEM leukemia -0.568%
inactive: HCT-15 colon 16% | HT29 colon 17.2% | SNB-75 CNS 34.1% | PC-3 prostate 17.6% | LOX IMVI melanoma 12.5% | SK-MEL-2 melanoma 16.8% | EKVX NSCLC 14.3% | SN12C renal 11.9% | UO-31 renal 12.6% | TK-10 renal 31.9% | ACHN renal 11.3% | CAKI-1 renal 18.8% | A498 renal 33.8% | MOLT-4 leukemia 11.9%

Cc1ccc(Cl)cc1NC(=O)Nc1nc2ccc([N+](=O)[O-])cc2s1
active: HCT-15 colon -4.98% | HT29 colon -18.9% | SNB-75 CNS -26.6% | SNB-19 CNS 7.85% | PC-3 prostate 2.69% | SK-MEL-5 melanoma -81.1% | UACC-62 melanoma -15.4% | LOX IMVI melanoma -21.1% | SK-MEL-28 melanoma -17% | SK-MEL-2 melanoma -47.1% | EKVX NSCLC -0.784% | SN12C renal -25.7% | UO-31 renal -16.3% | TK-10 renal 2.13% | ACHN renal -19.8% | CAKI-1 renal -26% | A498 renal -21.7% | CCRF-CEM leukemia 3.14% | MOLT-4 leukemia 6.23%

Cc1ccc(N=Nc2c(N)nn3c(-c4cc5cc(Br)ccc5oc4=O)ccnc23)cc1
inactive: HCT-15 colon 79.2% | HT29 colon 65% | SNB-75 CNS 61.3% | PC-3 prostate 88.3% | SK-MEL-5 melanoma 50.8% | UACC-62 melanoma 99.5% | LOX IMVI melanoma 51.8% | SK-MEL-28 melanoma 110% | EKVX NSCLC 72.2% | SN12C renal 35.6% | UO-31 renal 79.8% | TK-10 renal 81.9% | ACHN renal 54.4% | CAKI-1 renal 80.8% | CCRF-CEM leukemia 99.8% | MOLT-4 leukemia 98.6%
active: SNB-19 CNS -13%

N#Cc1ccc(C(=O)CSc2nc3c(c(Nc4ccc(S(N)(=O)=O)cc4)n2)CCC3)cc1
inactive: HCT-15 colon 49.9% | HT29 colon 55.8% | PC-3 prostate 65.3% | SK-MEL-5 melanoma 71.9% | UACC-62 melanoma 83.1% | SK-MEL-28 melanoma 48.5% | EKVX NSCLC 49.8% | SN12C renal 35.3% | UO-31 renal 66.8% | TK-10 renal 55.2% | ACHN renal 10.9% | CAKI-1 renal 39.1% | A498 renal 137% | CCRF-CEM leukemia 81.1% | MOLT-4 leukemia 73.3%
active: SNB-75 CNS 8.38% | SNB-19 CNS -13.3% | LOX IMVI melanoma 1.66%

O=C1Nc2ccc(F)cc2/C1=C/C(=O)c1cc2ccccc2oc1=O
inactive: HCT-15 colon 62.7% | HT29 colon 115% | SNB-75 CNS 91.1% | SNB-19 CNS 100% | U251 CNS 104% | PC-3 prostate 93.7% | SK-MEL-5 melanoma 102% | SK-MEL-28 melanoma 117% | SK-MEL-2 melanoma 102% | EKVX NSCLC 90.3% | SN12C renal 104% | UO-31 renal 62.1% | TK-10 renal 161% | ACHN renal 62.5% | A498 renal 128% | CCRF-CEM leukemia 39.6% | MOLT-4 leukemia 65%

O=C(c1ccc(Cl)cc1)C1[C@H](c2ccccc2Cl)[C@@H](c2ccccc2)NC12C(=O)Nc1ccccc12 (stereo not given in full)
active: HCT-15 colon -25.8% | HT29 colon -71.7% | SNB-75 CNS -4.03% | SNB-19 CNS 7.09% | U251 CNS -26.4% | PC-3 prostate -3.66% | SK-MEL-5 melanoma -97.1% | LOX IMVI melanoma -97.9% | SK-MEL-2 melanoma -85.3% | EKVX NSCLC 1.03% | SN12C renal -89.1% | UO-31 renal 3.34% | ACHN renal 1.1% | CAKI-1 renal 3.65% | A498 renal -29% | CCRF-CEM leukemia 4.66% | MOLT-4 leukemia -32.1%
inactive: TK-10 renal 12.1%

Cc1ccc(C(=O)Nc2cc(-n3cnc(F)c3)cc(C(F)(F)F)c2)cc1C#Cc1cnc2cccnn12
inactive: HCT-15 colon 36.2% | HT29 colon 35.4% | SNB-75 CNS 132% | SNB-19 CNS 106% | PC-3 prostate 89.8% | SK-MEL-5 melanoma 38.3% | UACC-62 melanoma 26% | LOX IMVI melanoma 22% | SK-MEL-28 melanoma 29.3% | SK-MEL-2 melanoma 40.7% | EKVX NSCLC 74.2% | SN12C renal 45.6% | UO-31 renal 39.9% | TK-10 renal 83.2% | ACHN renal 59.4% | CAKI-1 renal 63.1% | A498 renal 103% | CCRF-CEM leukemia 29% | MOLT-4 leukemia 44.7%

COC(=O)c1c(C(=O)OC)c2ccc3c4ccccc4ccc3n2c1C(=O)OC
inactive: HCT-15 colon 98.1% | HT29 colon 108% | SNB-75 CNS 95.9% | SNB-19 CNS 81.1% | PC-3 prostate 98.9% | SK-MEL-5 melanoma 98.3% | UACC-62 melanoma 93.6% | LOX IMVI melanoma 104% | SK-MEL-28 melanoma 109% | SK-MEL-2 melanoma 108% | EKVX NSCLC 97% | SN12C renal 95.6% | UO-31 renal 87.8% | TK-10 renal 103% | ACHN renal 109% | CAKI-1 renal 107% | A498 renal 129% | CCRF-CEM leukemia 101% | MOLT-4 leukemia 114%

CC[C@]12C=CCN3CC[C@]4(C(=C(C(=O)OC)C1)Nc1cc(OC)c([C@@H]5[C@H]6O[C@H]6[C@@]6(CC)CC(C(=O)OC)=C7Nc8cc(OC)ccc8[C@@]78CCN5[C@@H]68)cc14)[C@@H]32
inactive: HCT-15 colon 24.8% | HT29 colon 58.9% | SNB-75 CNS 50% | SNB-19 CNS 58.2% | U251 CNS 48.4% | PC-3 prostate 18.7% | SK-MEL-5 melanoma 27.9% | SK-MEL-28 melanoma 82.5% | SK-MEL-2 melanoma 83.1% | EKVX NSCLC 51.7% | SN12C renal 50% | UO-31 renal 69.5% | TK-10 renal 72.5% | ACHN renal 44% | CAKI-1 renal 43.4% | A498 renal 141% | CCRF-CEM leukemia 30.8% | MOLT-4 leukemia 18.4%

COc1cc(C2CC(c3ccc(S(=O)(=O)NCCNc4nc(N(C)C)nc(N5CCOCC5)n4)cc3)=Nc3c(N)nc(N)nc3N2)cc(OC)c1OC (stereo not given)
inactive: HCT-15 colon 93.8% | HT29 colon 99.8% | SNB-75 CNS 102% | SNB-19 CNS 96.2% | U251 CNS 97.5% | PC-3 prostate 96.3% | SK-MEL-5 melanoma 91.4% | LOX IMVI melanoma 94.3% | SK-MEL-2 melanoma 108% | EKVX NSCLC 75.4% | SN12C renal 86.5% | UO-31 renal 80.5% | TK-10 renal 107% | ACHN renal 94.6% | CAKI-1 renal 88.4% | A498 renal 79% | CCRF-CEM leukemia 99.3% | MOLT-4 leukemia 89.3%
